Screening data: PubChem BioAssay, NMMLSC
Rows were chosen to be rich in hits. Some 1.2% of all compounds tested hit in one or more screens of this group.
RGS7-Gao = regulators of human RGS7-Galphao interaction | Multiplexed bead flow cytometry, RGS7-Galphao binding; actives lie on both sides | binding response (% of control), % at 10 µM | 220,000 compounds, 0.35% hits; in the data active = binding response below about 49% or above about 150%; inconclusive = no clear call, values can overlap the other calls; inactive = in between;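 note: fluorescent Galphao held in activated GDP-AlF4 state binding bead-coupled RGS7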
GSH bead fluor = compound fluoresces at 488/530 nm on GSH beads. GSH beads flow cytometry, compound fluorescence 488/530 nm; stronger effect = higher value. 190,000 compounds, 0.25% hits. fluorescence (KMESF) at 10 µM; in the data active = fluorescence above about 89;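 note: glutathione beads carrying GST-tagged Bcl family fusion proteins plus one bare bead set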
Avidin bead fluor = avidin bead compound fluorescence profile. Avidin beads, compound fluorescence 488/530 nm, flow cytometry; stronger effect = higher value. fluorescence (KMESF) at 10 µM. 220,000 compounds, 0.38% hits; in the data active = fluorescence above about 47
RGS4-Gao reg = modulates binding of RGS4 to human Galphao; P09471; Multiplexed bead flow cytometry; actives lie on both sides; binding response (% of control), % at 10 µM; 220,000 compounds, 0.33% hits; AID 1415; in the data active = binding response below about 49% or above about 150%; inactive = in between;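 note: fluorescent Galphao activated with aluminum fluoride binding bead-coupled RGS4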
RGS8-Gao = regulators of human RGS8-Galphao interaction; P09471; multiplexed bead flow cytometry, RGS8-Galphao binding; actives lie on both sides; response (percent of control binding), % at 10 µM; 220,000 compounds, 0.34% hits; AID 1423; in the data active = response below about 60% or above about 140%; inactive = in between;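 note: Galphao activated as the GDP aluminium fluoride complex binding bead-coupled RGS8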
RGS16-Gao HTS = modulates binding between human RGS16 and Galphao. O15492+P09471. bead-based flow cytometry RGS16-Galphao binding, fluorescence; actives lie on both sides. binding response (% of control), % at 10 µM. 220,000 compounds, 0.38% hits. AID 1441;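 note: Galphao activated by GDP with aluminum fluoride before binding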
Target sequence (O15492 whole entry, looked up): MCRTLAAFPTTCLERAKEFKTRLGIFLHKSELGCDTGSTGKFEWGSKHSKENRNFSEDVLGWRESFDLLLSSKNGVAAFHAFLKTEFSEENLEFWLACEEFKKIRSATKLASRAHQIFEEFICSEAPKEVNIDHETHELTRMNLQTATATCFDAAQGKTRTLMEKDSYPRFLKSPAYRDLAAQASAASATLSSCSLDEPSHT
Target sequence (P09471 whole entry, looked up): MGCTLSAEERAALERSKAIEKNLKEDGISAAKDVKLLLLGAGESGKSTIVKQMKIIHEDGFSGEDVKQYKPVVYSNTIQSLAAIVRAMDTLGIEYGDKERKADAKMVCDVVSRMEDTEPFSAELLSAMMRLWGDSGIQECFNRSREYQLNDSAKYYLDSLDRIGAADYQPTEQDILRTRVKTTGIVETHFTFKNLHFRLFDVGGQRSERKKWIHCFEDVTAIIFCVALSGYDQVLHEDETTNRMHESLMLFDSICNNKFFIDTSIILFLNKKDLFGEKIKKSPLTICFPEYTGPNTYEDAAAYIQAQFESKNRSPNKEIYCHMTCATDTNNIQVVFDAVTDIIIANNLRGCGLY
RGS-Gao = regulators of human RGS4-Galphao interaction. AID 1504. shares compounds with RGS16-Gao HTS. multiplexed bead flow cytometry, RGS–Galpha-o binding. 1,600 compounds, 99% hits. RGS4–Galpha-o binding response, % at 10 µM;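 note: fluorescently labeled Galpha-o bound to GDP with aluminium fluoride binding biotinylated RGS beads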
Avidin counter = biotin-avidin bead binding disruption counter-screen. shares compounds with RGS16-Gao HTS. streptavidin beads, fluorescein-biotin binding, flow cytometry. inhibition, % at 10 µM. 1,700 tested, under 10 active. AID 1783;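 active = inhibition above 50%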;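 note: median green fluorescence of gated singlet beads compared with DMSO control wells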
RGS8-Gao single = confirmation of regulators of human RGS8-Galphao interaction; shares compounds with RGS16-Gao HTS; 1,700 compounds, 3% hits; bead-based flow cytometry RGS8-Galphao binding, fluorescence; actives lie on both sides; binding response (% of control), % at 10 µM; AID 1836; in the data active = binding response below about 72% or above about 130%; inactive = in between;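 note: Galphao activated as GDP AlF4 complex before binding bead RGS8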
RGS7-Gao confirm = confirmation of regulators of human RGS7-Galphao interaction | shares compounds with RGS16-Gao HTS | bead-based flow cytometry RGS7-Galphao binding; actives lie on both sides | response (percent of control binding), % at 10 µM | 1,700 compounds, 7.8% hits; in the data active = response below about 75% or above about 130%; inactive = in between;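 note: fluorescent Galphao activated with GDP and aluminum fluoride binding bead-coupled RGS7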
RGS16-Gao single = RGS16-Galphao interaction regulation, single point confirmation | AID 1838 | bead-based flow cytometry, RGS16-Galphao binding; actives lie on both sides | shares compounds with RGS16-Gao HTS | 1,700 compounds, 4% hits | response (% of control binding), % at 10 µM; in the data active = response below about 74% or above about 130%; inactive = in between;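 note: Galphao activated as the GDP aluminium fluoride complex binding bead-coupled RGS16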
RGS4-Gao single = RGS4-Galphao interaction regulation, single point confirmation; 1,700 compounds, 4% hits; RGS4-Galphao binding, multiplexed bead flow cytometry; actives lie on both sides; shares compounds with RGS16-Gao HTS; binding response (% of control), % at 10 µM; AID 1840; in the data active = binding response below about 74% or above about 130%; inactive = in between
RGS19-Gao single = RGS19-Galphao interaction regulation, single point confirmation. bead-based flow cytometry RGS19-Galphao binding; actives lie on both sides. shares compounds with RGS16-Gao HTS. response (percent of control binding), % at 10 µM. 1,700 compounds, 5% hits; in the data active = response below about 50% or above about 160%; inactive = in between
Hits are given with their value; n = inactive; u = inconclusive; x = no result shown; [ ] = remark or other dose. Unless noted, the rule behind the calls is not given here.

SMILES	RGS7-Gao	GSH bead fluor	Avidin bead fluor	RGS4-Gao reg	RGS8-Gao	RGS16-Gao HTS	Avidin counter	RGS8-Gao single	RGS7-Gao confirm	RGS16-Gao single	RGS4-Gao single	RGS19-Gao single	others
CC(NC(=O)Cc1ccc(-c2ccccc2)cc1)c1ccccc1 (centres undefined)	263[activator]	n	358	152[activator]	n	n	n	n	n	n	n	n
O=S1(=O)CCC(N=Cc2cc(Br)ccc2O)C1 (centres undefined)	151[activator]	n	49	n	n	n	n	n	n	n	n	n	RGS-Gao=112
CCOC(=O)C1=NN(c2cccc(C)c2)C2(S1)SC(C(C)=O)=C(C)N2c1ccccc1 (centres undefined)	x	n	x	x	x	x	n	n	n	n	n	n
CN1CCN(CCC(=O)Nc2cccc(Br)c2)CC1	u	x	n	n	n	n	x	x	x	x	x	x
O=c1[nH]nc(SCc2nnc(-c3cccc(Cl)c3)o2)n1C1CCCCC1	u	x	n	n	n	n	x	x	x	x	x	x
COc1cc(NC(=O)SC2=NCCS2)cc(OC)c1	u	x	n	40.7	n	n	n	n	n	n	n	n
O=C(CN(Cc1ccccc1C(F)(F)F)C(=O)CNC(=O)c1ccco1)NC1CCCC1	171[activator]	n	104	n	n	n	n	n	n	n	n	n	RGS-Gao=113
Cc1ccc(NC(=O)Cn2c(-c3ccc(F)cc3)cnc2SCC(=O)Nc2c(C)cccc2C)cc1	n	n	n	n	n	n	x	x	x	x	x	x
COc1cc(/C=N/Nc2nc(N3CCCC3)nc(N3CCCC3)n2)ccc1OCc1ccccc1F	u	x	n	n	n	n	x	x	x	x	x	x
COc1cccc(/C=N/n2c(N)c(S(=O)(=O)c3cccs3)c3nc4ccccc4nc32)c1	n	n	n	n	n	n	x	x	x	x	x	x
COc1cccc2sc(/N=C/N(C)C)nc12	u	x	n	n	n	n	x	x	x	x	x	x
Cc1cccc(C(=O)Nc2ccc(C(=O)/C=C/c3cccnc3)cc2)c1	186[activator]	n	n	196[activator]	n	n	n	n	n	n	n	n
O=C(CN1CCN(Cc2ccc(Cl)cc2)C1=O)NCCCN1CCOCC1	8.9	n	n	18.2	14.4	13.2	n	n	n	n	n	n
Cn1c2ccccc2c2c(C(=O)N3CCN(c4ccccn4)CC3)cn(C3CCCC3)c(=O)c21	n	n	n	n	n	n	x	x	x	x	x	x
CCN(C(=O)c1ccc(NC(C)=O)cc1)c1ccccc1	n	n	n	n	n	-19.8	n	n	n	n	n	n	RGS-Gao=77.7
Cc1onc(-c2ccccc2Cl)c1C(=O)Nc1ncn[nH]1	n	n	n	n	n	-1.7	n	n	n	n	n	n	RGS-Gao=86
COc1cc(S(=O)(=O)N(Cc2ccccc2)CC2CCCO2)ccc1-n1cnnn1 (centres undefined)	n	n	n	n	n	n	x	x	x	x	x	x
COc1ccc(C(C)(C)C)cc1NC(=S)NCCN1CCOCC1	n	n	n	n	n	n	x	x	x	x	x	x
CN(CC(=O)Nc1ccc(S(=O)(=O)N2CCCC2)cc1)Cc1c(F)cccc1Cl	u	n	n	n	n	n	x	x	x	x	x	x
COc1ccc(CNC(=O)C2CCC(CNc3c(N4CCCCC4)c(=O)c3=O)CC2)cc1 (centres undefined)	u	x	n	20	24	14	n	n	n	n	n	n
Cc1ccc(S(=O)(=O)/N=C(/Nc2ccc3[nH]c(=O)[nH]c3c2)c2ccc(F)cc2)cc1	152[activator]	n	n	n	n	n	n	n	n	n	n	n	RGS-Gao=104
